Laboratory results taken from PubChem BioAssay AID1159580 (chemical genetic matrix, 2015).
In all, about 5,500 compounds went through this assay and about 2,000 (36%) were called active. Another 18% or so got no clear call; they are omitted. Cut-off read from the data, not from the text of the source: active = normalized growth mostly below about 0.91 (no sharp cut-off); inconclusive = no clear call, values can overlap the other calls; inactive = mostly above about 0.92. The list shows a part of the results.

Experiment: chemical genetic growth profiling, strain panel (AID 1159580);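 note: tested at 20 µM; growth read once vehicle control cultures reached saturation at 30 °C; 1 = growth at the plate median or of vehicle wells; lower values mean less growth of the strain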
Settings: S. cerevisiae deletion strains, growth OD

Measured: normalized growth

CNNC
inactive: locus YAL013W, strain DEP1, stronger effect = lower value 1.01 | locus YAL021C, strain ccr4, stronger effect = lower value 1.01 | locus YAL026C, strain drs2, stronger effect = lower value 1.02 | locus YAL030W, strain snc1, stronger effect = lower value 1.02 | locus YBL061C, strain skt5, stronger effect = lower value 1 | locus YBR009C, strain hhf1, stronger effect = lower value 1.01 | locus YBR021W, strain FUR4, stronger effect = lower value 1.04 | locus YBR023C, strain chs3, stronger effect = lower value 1 | locus YBR171W, strain sec66, stronger effect = lower value 0.995 | locus YBR229C, strain ROT2, stronger effect = lower value 1.01 | locus YBR231C, strain swc5, stronger effect = lower value 1.01 | locus YBR279W, strain paf1, stronger effect = lower value 1.02 | locus YCL011C, strain gbp2, stronger effect = lower value 1.01 | locus YCL016C, strain dcc1, stronger effect = lower value 1.04 | locus YCL029C, strain bik1, stronger effect = lower value 1.01 | locus YCL069W, strain vba3, stronger effect = lower value 1.01 | locus YCR088W, strain abp1, stronger effect = lower value 1.01 | locus YDL005C, strain med2, stronger effect = lower value 0.987 | locus YDL035C, strain GPR1, stronger effect = lower value 1.02 | locus YDL040C, strain nat1, stronger effect = lower value 1 | locus YDL074C, strain BRE1, stronger effect = lower value 1.07 | locus YDL101C, strain DUN1, stronger effect = lower value 1.03 | locus YDL134C, strain PPH21, stronger effect = lower value 1.02 | locus YDL185W, strain tfp1, stronger effect = lower value 1.01 | locus YDL192W, strain arf1, stronger effect = lower value 0.995 | locus YDR001C, strain nth1, stronger effect = lower value 1.02 | locus YDR069C, strain doa4, stronger effect = lower value 1.02 | locus YDR101C, strain arx1, stronger effect = lower value 0.989 | locus YDR137W, strain rgp1, stronger effect = lower value 1.04 | locus YDR150W, strain NUM1, stronger effect = lower value 1 | locus YDR159W, strain sac3, stronger effect = lower value 0.991 | locus YDR162C, strain NBP2, stronger effect = lower value 1.03 | locus YDR195W, strain ref2 0.981 | locus YDR297W, strain sur2, stronger effect = lower value 1 | locus YDR318W, strain mcm21, stronger effect = lower value 0.997 | locus YDR334W, strain swr1, stronger effect = lower value 1.01 | locus YDR335W, strain msn5, stronger effect = lower value 1.01 | locus YDR388W, stronger effect = lower value 0.994 | locus YDR392W, strain spt3, stronger effect = lower value 1.01 | locus YDR502C, strain sam2, stronger effect = lower value 1.01 | locus YEL003W, strain gim4, stronger effect = lower value 1.01 | locus YEL037C, strain rad23, stronger effect = lower value 1.02 | locus YEL061C, strain CIN8 (second series), stronger effect = lower value 1.01 | locus YEL061C, strain CIN8, stronger effect = lower value 1.01 | locus YER015W, strain faa2, stronger effect = lower value 1.01 | locus YER016W, strain bim1, stronger effect = lower value 1.01 | locus YER110C, stronger effect = lower value 0.996 | locus YER111C, strain swi4, stronger effect = lower value 1 | locus YER155C, strain BEM2 (second series), stronger effect = lower value 1.04 | locus YER155C, strain BEM2, stronger effect = lower value 1.03 | locus YER167W, strain BCK2, stronger effect = lower value 1.02 | locus YFR010W, strain ubp6, stronger effect = lower value 0.993 | locus YGL078C, strain dbp3, stronger effect = lower value 1 | locus YGL086W, strain mad1, stronger effect = lower value 1.01 | locus YGL167C, strain pmr1, stronger effect = lower value 0.998 | locus YGL173C, strain kem1, stronger effect = lower value 0.987 | locus YGL227W, strain vid30, stronger effect = lower value 1.01 | locus YGL240W, strain doc1, stronger effect = lower value 0.995 | locus YGL248W, strain PDE1, stronger effect = lower value 1.02 | locus YGL253W, strain hxk2, stronger effect = lower value 1 | locus YGR078C, strain PAC10, stronger effect = lower value 1.04 | locus YGR135W, strain pre9, stronger effect = lower value 1.01 | locus YGR229C, strain SMI1, stronger effect = lower value 1.02 | locus YGR252W, strain gcn5, stronger effect = lower value 0.955 | locus YHR013C, strain ard1, stronger effect = lower value 1.02 | locus YHR027C, strain rpn1, stronger effect = lower value 1.02 | locus YHR030C, strain SLT2, stronger effect = lower value 1.02 | locus YHR079C, strain IRE1 (second series), stronger effect = lower value 1 | locus YHR094C, strain hxt1, stronger effect = lower value 0.998 | locus YHR129C, strain ARP1, stronger effect = lower value 1.02 | locus YHR142W, strain chs7, stronger effect = lower value 1.04 | locus YHR200W, strain rpn10, stronger effect = lower value 1 | locus YIL066C, strain RNR3, stronger effect = lower value 1.01 | locus YIL073C, strain SPO22, stronger effect = lower value 0.998 | locus YIL125W, strain kgd1, stronger effect = lower value 0.99 | locus YIR030C, strain dcg1, stronger effect = lower value 1.01 | locus YJL092W, strain hpr5, stronger effect = lower value 1.03 | locus YJL095W, strain BCK1 (second series), stronger effect = lower value 1.01 | locus YJL095W, strain BCK1, stronger effect = lower value 1.05 | locus YJL115W, strain asf1, stronger effect = lower value 0.994 | locus YJL129C, strain trk1, stronger effect = lower value 1.01 | locus YJL134W, strain LCB3, stronger effect = lower value 1.02 | locus YJL154C, strain vps35, stronger effect = lower value 1.02 | locus YJL164C, strain tpk1, stronger effect = lower value 0.996 | locus YJL166W, strain qcr8, stronger effect = lower value 0.997 | locus YJL168C, strain set2, stronger effect = lower value 1 | locus YJL187C, strain SWE1 (second series), stronger effect = lower value 1.02 | locus YJR043C, strain POL32, stronger effect = lower value 0.998
